The record followed here is ChEMBL document CHEMBL1961873, “Compounds: GSK PKIS; Assays: Nanosyn kinase panel” (2012).

In assay [1] the target is Mast/stem cell growth factor receptor Kit (Homo sapiens) (UniProt P10721). As to conditions: at 1 µM.
In assay [2] the test system is Mast/stem cell growth factor receptor Kit (Homo sapiens), P10721 [D816V]. Conditions: at 0.1 µM.
Assay [3] shares this test system. As to conditions: at 1 µM.
Assay [4] relates to Mast/stem cell growth factor receptor Kit (Homo sapiens), P10721 [T670I]. As to conditions: at 0.1 µM.
Chain of Mast/stem cell growth factor receptor Kit (Homo sapiens), P10721 [T670I] (P10721 whole entry T670I): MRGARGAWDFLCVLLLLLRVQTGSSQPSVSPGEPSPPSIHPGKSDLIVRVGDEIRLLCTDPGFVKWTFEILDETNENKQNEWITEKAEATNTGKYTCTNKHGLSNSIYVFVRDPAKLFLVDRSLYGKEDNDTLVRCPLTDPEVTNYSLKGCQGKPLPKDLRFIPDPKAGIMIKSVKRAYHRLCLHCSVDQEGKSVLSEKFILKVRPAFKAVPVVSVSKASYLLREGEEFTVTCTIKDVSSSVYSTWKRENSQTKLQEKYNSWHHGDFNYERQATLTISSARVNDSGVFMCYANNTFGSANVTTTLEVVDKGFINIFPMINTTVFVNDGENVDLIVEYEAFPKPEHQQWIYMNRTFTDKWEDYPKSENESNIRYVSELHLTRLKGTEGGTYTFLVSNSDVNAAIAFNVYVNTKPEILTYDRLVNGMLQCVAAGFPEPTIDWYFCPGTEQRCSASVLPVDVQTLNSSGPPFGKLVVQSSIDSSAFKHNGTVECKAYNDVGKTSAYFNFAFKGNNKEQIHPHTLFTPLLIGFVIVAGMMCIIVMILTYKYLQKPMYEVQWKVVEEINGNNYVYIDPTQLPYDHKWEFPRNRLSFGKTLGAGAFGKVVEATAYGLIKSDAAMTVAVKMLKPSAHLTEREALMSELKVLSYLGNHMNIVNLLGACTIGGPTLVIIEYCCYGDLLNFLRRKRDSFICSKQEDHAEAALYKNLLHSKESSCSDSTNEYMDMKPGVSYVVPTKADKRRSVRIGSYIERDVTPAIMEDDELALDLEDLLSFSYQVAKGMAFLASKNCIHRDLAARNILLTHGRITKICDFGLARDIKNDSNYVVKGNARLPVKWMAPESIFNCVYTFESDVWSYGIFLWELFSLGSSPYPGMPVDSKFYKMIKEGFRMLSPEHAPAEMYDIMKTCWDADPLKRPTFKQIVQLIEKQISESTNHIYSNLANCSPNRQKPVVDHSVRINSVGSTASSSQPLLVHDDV
Assay [5] shares this test system. As to conditions: at 1 µM.
Assay [6] has as its system Mast/stem cell growth factor receptor Kit (Homo sapiens), P10721 [V560G]. Conditions: at 0.1 µM.
The test system is the same in assay [7]. Conditions: at 1 µM.
Assay [8] concerns the target Tyrosine-protein kinase Lck (Homo sapiens) (UniProt P06239). As to conditions: at 0.1 µM.
For assay [9] the target is unchanged. As to conditions: at 1 µM.
The target in assay [10] is Leukocyte tyrosine kinase receptor (Homo sapiens) (UniProt P29376). As to conditions: at 0.1 µM.
Chain of Leukocyte tyrosine kinase receptor (Homo sapiens) (P29376 whole entry): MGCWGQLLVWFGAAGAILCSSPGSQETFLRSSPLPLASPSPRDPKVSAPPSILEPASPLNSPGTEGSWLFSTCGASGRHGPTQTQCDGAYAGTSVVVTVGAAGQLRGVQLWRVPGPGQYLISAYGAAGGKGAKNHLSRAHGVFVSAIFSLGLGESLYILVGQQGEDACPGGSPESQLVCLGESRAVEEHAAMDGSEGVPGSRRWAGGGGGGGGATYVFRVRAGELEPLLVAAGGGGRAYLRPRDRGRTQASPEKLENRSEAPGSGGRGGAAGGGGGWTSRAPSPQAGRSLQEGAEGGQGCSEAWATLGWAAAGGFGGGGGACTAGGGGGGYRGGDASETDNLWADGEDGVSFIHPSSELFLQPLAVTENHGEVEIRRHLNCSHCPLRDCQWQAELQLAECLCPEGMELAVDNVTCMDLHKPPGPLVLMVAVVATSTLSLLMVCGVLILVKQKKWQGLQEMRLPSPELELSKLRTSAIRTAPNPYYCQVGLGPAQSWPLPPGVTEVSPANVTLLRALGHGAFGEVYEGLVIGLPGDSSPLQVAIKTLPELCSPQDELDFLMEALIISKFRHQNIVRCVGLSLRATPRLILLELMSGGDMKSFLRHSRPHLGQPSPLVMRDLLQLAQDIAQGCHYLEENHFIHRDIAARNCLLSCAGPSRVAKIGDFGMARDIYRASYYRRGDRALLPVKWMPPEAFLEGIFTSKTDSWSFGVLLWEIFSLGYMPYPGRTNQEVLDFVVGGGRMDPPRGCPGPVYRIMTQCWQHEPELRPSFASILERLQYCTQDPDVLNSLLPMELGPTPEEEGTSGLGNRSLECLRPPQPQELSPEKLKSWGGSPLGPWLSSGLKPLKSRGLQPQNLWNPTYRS
Assay [11] has the same target. As to conditions: at 1 µM.
Assay [12] addresses Tyrosine-protein kinase Lyn (Homo sapiens) (UniProt P07948). Conditions: at 0.1 µM.
Assay [13] shares this target. As to conditions: at 1 µM.
Assay [14] shares this target. Conditions: at 0.1 µM. This is another data set of the same source.
For assay [15] the target is unchanged. As to conditions: at 1 µM. The source holds these as a separate data set.
In assay [16] the target is T1, Tyrosine-protein kinase Mer (Homo sapiens) (UniProt Q12866).
T1 sequence (whole entry): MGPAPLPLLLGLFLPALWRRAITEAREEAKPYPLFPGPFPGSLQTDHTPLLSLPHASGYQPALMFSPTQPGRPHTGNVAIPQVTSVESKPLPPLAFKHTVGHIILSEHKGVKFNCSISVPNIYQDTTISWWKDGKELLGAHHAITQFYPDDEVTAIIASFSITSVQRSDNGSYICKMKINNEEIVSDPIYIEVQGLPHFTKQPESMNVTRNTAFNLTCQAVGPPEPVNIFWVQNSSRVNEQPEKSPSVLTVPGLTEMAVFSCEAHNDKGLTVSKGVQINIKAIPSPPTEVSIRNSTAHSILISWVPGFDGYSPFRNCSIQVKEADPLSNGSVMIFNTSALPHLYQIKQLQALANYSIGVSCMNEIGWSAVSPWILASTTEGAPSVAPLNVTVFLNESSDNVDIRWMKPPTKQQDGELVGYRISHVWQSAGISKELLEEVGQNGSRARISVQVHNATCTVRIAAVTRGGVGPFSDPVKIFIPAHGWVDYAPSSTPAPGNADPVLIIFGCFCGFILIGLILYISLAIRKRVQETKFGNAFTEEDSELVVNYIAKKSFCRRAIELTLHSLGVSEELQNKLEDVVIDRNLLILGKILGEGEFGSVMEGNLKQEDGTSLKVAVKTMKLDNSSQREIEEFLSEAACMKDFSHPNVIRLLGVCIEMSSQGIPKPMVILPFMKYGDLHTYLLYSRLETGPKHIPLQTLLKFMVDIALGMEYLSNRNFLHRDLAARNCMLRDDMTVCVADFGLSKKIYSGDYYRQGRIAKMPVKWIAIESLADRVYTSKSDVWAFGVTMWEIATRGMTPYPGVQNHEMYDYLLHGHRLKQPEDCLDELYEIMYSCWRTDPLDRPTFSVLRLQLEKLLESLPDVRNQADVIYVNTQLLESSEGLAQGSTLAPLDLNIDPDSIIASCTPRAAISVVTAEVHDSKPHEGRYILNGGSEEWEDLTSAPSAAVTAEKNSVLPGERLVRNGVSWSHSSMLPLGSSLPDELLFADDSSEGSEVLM
As to conditions: at 0.1 µM.

The target in assay [17] is T1, Tyrosine-protein kinase Mer (Homo sapiens). Conditions: at 1 µM.
In assay [18] the target is Hepatocyte growth factor receptor (Homo sapiens) (UniProt P08581). Conditions: at 0.1 µM.
Chain of Hepatocyte growth factor receptor (Homo sapiens) (P08581 whole entry): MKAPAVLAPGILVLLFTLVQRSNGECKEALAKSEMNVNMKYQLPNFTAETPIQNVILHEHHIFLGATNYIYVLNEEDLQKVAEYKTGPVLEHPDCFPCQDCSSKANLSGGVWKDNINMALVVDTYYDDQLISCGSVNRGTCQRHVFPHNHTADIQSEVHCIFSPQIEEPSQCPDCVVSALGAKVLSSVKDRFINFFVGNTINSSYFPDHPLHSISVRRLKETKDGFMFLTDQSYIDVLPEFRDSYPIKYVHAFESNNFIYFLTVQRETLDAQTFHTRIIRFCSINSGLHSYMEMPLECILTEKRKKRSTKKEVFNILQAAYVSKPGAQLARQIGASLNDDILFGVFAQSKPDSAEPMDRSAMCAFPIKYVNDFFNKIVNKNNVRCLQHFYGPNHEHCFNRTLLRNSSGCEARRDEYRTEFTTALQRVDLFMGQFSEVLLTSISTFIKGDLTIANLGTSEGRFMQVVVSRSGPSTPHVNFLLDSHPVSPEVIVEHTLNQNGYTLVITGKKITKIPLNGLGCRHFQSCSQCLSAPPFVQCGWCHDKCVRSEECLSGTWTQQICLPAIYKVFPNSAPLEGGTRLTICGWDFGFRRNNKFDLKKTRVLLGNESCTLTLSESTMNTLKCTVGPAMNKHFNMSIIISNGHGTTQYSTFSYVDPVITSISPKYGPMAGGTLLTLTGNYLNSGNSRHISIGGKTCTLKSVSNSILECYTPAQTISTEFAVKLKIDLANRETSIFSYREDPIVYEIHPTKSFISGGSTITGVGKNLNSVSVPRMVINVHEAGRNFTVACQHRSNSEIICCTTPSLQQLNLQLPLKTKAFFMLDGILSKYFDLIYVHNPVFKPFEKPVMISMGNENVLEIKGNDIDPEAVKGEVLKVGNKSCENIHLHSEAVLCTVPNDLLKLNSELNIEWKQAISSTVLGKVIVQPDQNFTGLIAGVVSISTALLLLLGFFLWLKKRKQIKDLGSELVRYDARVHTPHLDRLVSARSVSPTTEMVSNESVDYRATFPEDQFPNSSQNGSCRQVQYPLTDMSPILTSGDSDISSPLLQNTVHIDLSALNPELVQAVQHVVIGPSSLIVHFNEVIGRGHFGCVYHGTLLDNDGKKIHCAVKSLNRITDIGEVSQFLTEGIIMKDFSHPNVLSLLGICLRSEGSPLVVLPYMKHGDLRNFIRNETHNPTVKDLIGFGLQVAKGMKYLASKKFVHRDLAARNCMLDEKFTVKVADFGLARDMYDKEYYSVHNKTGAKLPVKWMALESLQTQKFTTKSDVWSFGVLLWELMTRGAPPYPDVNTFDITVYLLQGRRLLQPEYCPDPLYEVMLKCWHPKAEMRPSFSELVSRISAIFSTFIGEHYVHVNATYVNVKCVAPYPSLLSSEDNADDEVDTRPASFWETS
The target is the same in assay [19]. As to conditions: at 1 µM.
The target of assay [20] is T2, Muscle, skeletal receptor tyrosine-protein kinase (Homo sapiens) (UniProt O15146).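 Note: values are mean inhibition of MuSK from the GSK PKIS kinase screening panel.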
T2 sequence (whole entry): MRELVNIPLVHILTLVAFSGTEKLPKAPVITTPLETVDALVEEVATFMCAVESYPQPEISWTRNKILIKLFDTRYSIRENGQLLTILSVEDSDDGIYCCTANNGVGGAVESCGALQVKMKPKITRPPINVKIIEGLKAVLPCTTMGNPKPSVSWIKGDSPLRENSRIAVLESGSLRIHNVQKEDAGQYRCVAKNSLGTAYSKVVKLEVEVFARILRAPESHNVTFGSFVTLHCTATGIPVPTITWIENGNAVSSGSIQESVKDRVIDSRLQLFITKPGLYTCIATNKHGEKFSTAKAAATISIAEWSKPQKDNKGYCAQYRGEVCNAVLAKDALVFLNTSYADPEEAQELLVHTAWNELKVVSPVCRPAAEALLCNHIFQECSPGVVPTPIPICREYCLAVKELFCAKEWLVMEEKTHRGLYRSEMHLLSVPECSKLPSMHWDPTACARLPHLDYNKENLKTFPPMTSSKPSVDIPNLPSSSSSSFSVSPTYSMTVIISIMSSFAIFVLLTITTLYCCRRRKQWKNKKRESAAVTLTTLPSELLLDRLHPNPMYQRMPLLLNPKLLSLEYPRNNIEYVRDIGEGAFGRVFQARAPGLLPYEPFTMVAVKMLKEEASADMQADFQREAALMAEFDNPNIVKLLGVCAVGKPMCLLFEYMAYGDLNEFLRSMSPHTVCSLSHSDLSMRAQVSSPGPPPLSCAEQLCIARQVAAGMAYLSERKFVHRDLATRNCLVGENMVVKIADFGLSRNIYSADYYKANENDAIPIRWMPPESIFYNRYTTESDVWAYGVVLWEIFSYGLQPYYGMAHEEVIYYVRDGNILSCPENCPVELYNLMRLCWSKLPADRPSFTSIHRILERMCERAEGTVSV
Conditions: at 0.1 µM.

Chain of Tyrosine-protein kinase Lyn (Homo sapiens) (P07948 2-512 limits assumed): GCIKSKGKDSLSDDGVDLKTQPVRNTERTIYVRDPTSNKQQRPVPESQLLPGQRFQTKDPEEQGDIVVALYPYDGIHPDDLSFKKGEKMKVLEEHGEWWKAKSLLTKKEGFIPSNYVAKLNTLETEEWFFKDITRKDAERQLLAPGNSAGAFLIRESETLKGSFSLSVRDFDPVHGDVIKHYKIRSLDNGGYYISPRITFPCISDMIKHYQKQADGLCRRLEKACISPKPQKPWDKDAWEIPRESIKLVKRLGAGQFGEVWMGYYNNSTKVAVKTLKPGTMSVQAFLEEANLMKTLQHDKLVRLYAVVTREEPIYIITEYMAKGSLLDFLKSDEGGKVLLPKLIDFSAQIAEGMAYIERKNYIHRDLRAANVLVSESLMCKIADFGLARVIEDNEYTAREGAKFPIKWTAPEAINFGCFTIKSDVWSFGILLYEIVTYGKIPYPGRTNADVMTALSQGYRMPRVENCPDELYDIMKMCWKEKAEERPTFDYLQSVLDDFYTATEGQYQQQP
Chain of Mast/stem cell growth factor receptor Kit (Homo sapiens), P10721 [V560G] (P10721 whole entry V560G): as the sequence (P10721 whole entry T670I) above, with V560G, I670T counted along it
Chain of Tyrosine-protein kinase Lck (Homo sapiens) (P06239 2-509 limits assumed): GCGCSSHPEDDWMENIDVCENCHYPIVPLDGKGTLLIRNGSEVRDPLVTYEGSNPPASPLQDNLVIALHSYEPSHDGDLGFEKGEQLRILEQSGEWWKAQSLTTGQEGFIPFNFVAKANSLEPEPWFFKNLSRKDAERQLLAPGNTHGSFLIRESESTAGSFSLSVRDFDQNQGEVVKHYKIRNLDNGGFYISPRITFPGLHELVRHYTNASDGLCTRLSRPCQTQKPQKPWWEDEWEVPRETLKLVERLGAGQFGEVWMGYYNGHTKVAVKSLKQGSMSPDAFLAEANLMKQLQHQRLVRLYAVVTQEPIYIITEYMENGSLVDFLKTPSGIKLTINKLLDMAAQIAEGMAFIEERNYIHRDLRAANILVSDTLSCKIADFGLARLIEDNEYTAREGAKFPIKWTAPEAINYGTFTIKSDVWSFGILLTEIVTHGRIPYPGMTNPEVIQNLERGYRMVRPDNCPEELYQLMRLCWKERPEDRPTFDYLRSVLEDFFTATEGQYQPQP
Chain of Mast/stem cell growth factor receptor Kit (Homo sapiens), P10721 [D816V] (P10721 whole entry D816V): as the sequence (P10721 whole entry T670I) above, with I670T, D816V counted along it
Chain of Mast/stem cell growth factor receptor Kit (Homo sapiens) (P10721 whole entry): as the sequence (P10721 whole entry T670I) above, with I670T counted along it

A word on the inhibition: it is the drop in the measured response relative to a control, in per cent. `CCn1cc(-c2ccnc3[nH]ccc23)c(-c2cccc(NC(=O)Nc3ccc(OCc4ccccc4)cc3)c2)n1`: the inhibition in assay [1] is -0.41%; in assay [2], 1.35%; in assay [3] it was -0.05%; in assay [4] it was -1.41%; in assay [5], -1.25%; in assay [6], -1.87%. Besides, the inhibition in [7] was -1.14%; in [8], 2.58%; in [9], 21.8%; in assay [10] it was 1.35%; in [11] it was -0.91%; in assay [12], 5.25%. Moreover, the inhibition in assay [13] is 19.4%; in assay [14], 2.62%; in [15] it was 13.6%; in assay [16], 0.66%; in [17] it was 8.39%; in assay [18], 9.54%. The inhibition in assay [19] is 46.4%; in [20], -1.52%.
With `CCN1CCC(CC(=O)Nc2n[nH]c3nnc(-c4cccc(F)c4F)cc23)CC1`, the inhibition came to 0.38% in assay [1]; 0.53% in assay [2]; 0.47% in assay [3]; 0.27% in assay [4]; 1.83% in assay [5]; 1.48% in assay [6]. In addition, the inhibition in assay [7] was -0.83%; in assay [8], 2.01%; in assay [9], 6.17%; in assay [10], 2.06%; in assay [11], 1.45%; in assay [12], 3.32%. The inhibition in assay [13] was 3.55%; in assay [14], 2.16%; in assay [15], 2.2%; in assay [16], -1.66%; in [17], -0.36%; in assay [18], 4.54%. The figures for the inhibition in [19] and in assay [20] were 9.2% and 1.85%, respectively.
Regarding `COc1ccc2c(-c3ccnc(Nc4cccc(OC(F)(F)F)c4)n3)cnn2n1`, the inhibition in assay [1] is 45.9%; in [2] it was 7.04%; in [3] it was 6.99%; in [4] it was 2.93%; in assay [5] it was 11.2%; in assay [6] it was -0.57%. The inhibition in [7] is 5.63%; in assay [8], 1.54%; in assay [9], 5.72%; in [10], 3.12%; in assay [11], 4.46%; in assay [12], 7.95%. Moreover, the inhibition in [13] stood at 9.21%; in assay [14], 3.18%; in assay [15] it was 7.1%; in assay [16], 1.44%; in assay [17], 2.89%; in [18] it was 4.94%. In addition, the inhibition was 15.7% in assay [19] and 5.85% in assay [20].
`CC(=O)Nc1cccc(C#Cc2cncnc2Nc2ccc(OCc3cccc(F)c3)c(Cl)c2)c1`: the inhibition in assay [1] was 2.18%; in assay [2], 1.33%; in assay [3], 0.94%; in assay [4], 0.96%; in assay [5], -0.24%; in assay [6], 2.26%. The inhibition in assay [7] was determined as 5.18%; in assay [8], 1.97%; in assay [9], 3.76%; in assay [10], 0.86%; in [11], 0.9%; in [12], 1.26%. The inhibition was 1.6% in assay [13]; 1.1% in [14]; 0.14% in assay [15]; 1.62% in assay [16]; 2.65% in assay [17]; 4.11% in assay [18]. The values for the inhibition in assay [19] and in assay [20] were 1.83% and 2.39%, respectively.
With `Fc1cccc(COc2ccc(Nc3ncnc4sc(-c5ccco5)cc34)cc2Cl)c1`, the inhibition in assay [1] was 6.21%; in assay [2], 3.37%; in [3], 6.34%; in assay [4] it was 2.63%; in assay [5] it was 3.7%; in assay [6], -0.3%. The inhibition worked out at 0.57% in assay [7]; 3.21% in [8]; 5.67% in [9]; 3.44% in [10]; 4.08% in assay [11]; 3.59% in [12]. The inhibition in assay [13] worked out at 4.38%; in [14], 2.97%; in assay [15], 2.48%; in [16], 0.45%; in assay [17], 3.51%; in assay [18], 3.09%. Moreover, the inhibition is 4.96% in [19] and 4.4% in [20].
For the compound `c1ccc(-c2nc3n(c2-c2ccc4c(c2)OCO4)CCC3)nc1`, the inhibition in [1] was 1.73%; in assay [2], 2.63%; in assay [3], 0.34%; in [4], 2.34%; in assay [5], 2.64%; in [6], -1.47%. Moreover, the inhibition in assay [7] is -1.27%; in assay [8] it was 0.66%; in assay [9], 3.01%; in assay [10], 0.09%; in assay [11], 0.36%; in assay [12], 1.78%. Also, the inhibition in assay [13] was 2.26%; in assay [14], 0.94%; in assay [15] it was 0.92%; in assay [16], 1.83%; in [17], 0.66%; in assay [18], 2.27%. Besides, the inhibition in assay [19] is -1.42%; in assay [20], 0.55%.
